Among the data in PubChem BioAssay are z-score and composite z-score values, retold here.

Assay [1] can be described thus: E. coli DRC41 culture turbidity changes, primary screen, E. coli filamentation inducer project, strain DRC41, OD650, 48 h (AID 1152).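 Further: E. coli MC1000 strain DRC41 lacking acrAB efflux pump and sulA.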 Particulars: E. coli DRC41 (acrAB sulA), higher = more signal, called active from +8 up or from −8 down.
A short description of assay [2]: small-molecule binders of probe aLefty1, primary screen, biochemical, small-molecule microarray, 635/667 nm fluorescence (AID 1153).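 Further: score merges spot fluorescence with signal-to-noise ratio from the scanned slide images.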 As to conditions: higher = more signal.
The nature of assay [3]: PSAC antagonists in infected red cells, primary screen, cell-based, P. falciparum Indochina, OD700, 1 h (AID 1154). As to conditions: P. falciparum Indochina infected RBC osmotic lysis, higher = more signal, called active from +8 up or from −8 down.
A short description of assay [4]: PSAC antagonists in infected red cells, primary screen, cell-based, P. falciparum Indochina, OD700, 2 h (AID 1155).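 Further: lysis reports solute entry through the parasite surface anion channel PSAC; channel blockers reduce lysis of infected cells.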 As to conditions: P. falciparum Indochina infected erythrocytes, osmotic lysis OD700; higher = more signal, called active from +8 up or from −8 down.
Assay [5] is described as follows: osmotic lysis modulators in infected erythrocytes, primary screen, PSAC antagonist project, cell-based, P. falciparum Indochina, OD700, 3 h (AID 1156). As to conditions: higher = more signal, called active from +8 up or from −8 down.
Assay [6] can be described thus: PSAC antagonists in infected red cells, primary screen, cell-based, P. falciparum Indochina, OD700, 18 h (AID 1157). Particulars: P. falciparum Indochina infected erythrocytes, osmotic lysis OD700, 18 h; higher = more signal, called active from +8 up or from −8 down.
Assay [7] in a line: modulators of S6 phosphorylation in cells, primary screen, cell-based, A549, cytoblot, luminescence, serum-stimulated (AID 1158).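 Further: serum-stimulated A549 lung adenocarcinoma cells; signal is phosphorylated S6 detected by cytoblot immunostaining with HRP secondary.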 As to conditions: A549 phospho-S6 cytoblot, 5 h, higher = more signal.
In assay [8] the target is NADPH oxidase 2 (Homo sapiens) (UniProt P04839). Put plainly: NOX2-dependent H2O2 signal modulators, primary screen, NOX inhibitor project, cell-based, HEK293-NOX2, PMA-stimulated, Amplex Red fluorescence (AID 1159). Further: test concentration not given here. As to conditions: 45 min, higher = more signal, called active from +8 up or from −8 down.
NADPH oxidase 2 (Homo sapiens), sequence (P04839 whole entry, looked up): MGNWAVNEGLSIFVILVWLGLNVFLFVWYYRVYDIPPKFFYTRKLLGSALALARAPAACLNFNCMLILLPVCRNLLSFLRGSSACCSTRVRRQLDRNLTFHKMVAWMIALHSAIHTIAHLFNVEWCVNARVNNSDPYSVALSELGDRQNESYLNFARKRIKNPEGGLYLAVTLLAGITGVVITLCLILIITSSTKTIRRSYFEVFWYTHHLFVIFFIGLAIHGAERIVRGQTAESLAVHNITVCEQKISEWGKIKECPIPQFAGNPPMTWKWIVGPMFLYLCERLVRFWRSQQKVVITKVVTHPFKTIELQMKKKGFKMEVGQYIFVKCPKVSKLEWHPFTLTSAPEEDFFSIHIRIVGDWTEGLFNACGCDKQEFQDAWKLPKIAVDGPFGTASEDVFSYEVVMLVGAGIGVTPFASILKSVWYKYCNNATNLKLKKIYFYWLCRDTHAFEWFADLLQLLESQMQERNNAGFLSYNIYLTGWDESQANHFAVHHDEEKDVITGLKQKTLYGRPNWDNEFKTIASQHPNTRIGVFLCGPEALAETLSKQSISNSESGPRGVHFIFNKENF
Assay [9] addresses NADPH oxidase 4 (Homo sapiens) (UniProt Q9NPH5). As to the kind of experiment: NOX4-dependent H2O2 signal modulators, primary screen, NOX inhibitor project, cell-based, HEK293-NOX4, tetracycline-induced, Amplex Red fluorescence (AID 1160). As to conditions: 45 min, higher = more signal, called active from +8 up or from −8 down.
Assay [10] addresses NADPH oxidase 5 (Homo sapiens) (UniProt Q96PH1). As to the kind of experiment: NOX5-dependent H2O2 signal modulators, primary screen, NOX inhibitor project, cell-based, HEK293-NOX5, Amplex Red fluorescence (AID 1161). Particulars: HEK293-NOX5, ionomycin, 45 min, higher = more signal.
The nature of assay [11]: A549 cell viability effects, profiling panel, calcein-AM fluorescence, 48 h, basal (AID 1162). Further: test concentration not given here. Particulars: higher = more signal.
The nature of assay [12]: adipocyte viability effects, profiling panel, cell-based, 3T3-L1 adipocytes, calcein-AM fluorescence, 48 h, basal (AID 1163). Further: test concentration not given here. Particulars: 3T3-L1 adipocytes viability, higher = more signal.
Assay [13] can be described thus: HepG2 cell viability effects, profiling panel, calcein-AM fluorescence, 48 h, basal (AID 1164). Further: test concentration not given here. As to conditions: higher = more signal.
Assay [14] can be described thus: MM1S cell viability effects, profiling panel, calcein-AM fluorescence, 48 h, basal (AID 1165).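 Further: viability of MM1S multiple myeloma cells under basal unstimulated conditions; test concentration not given here.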 As to conditions: higher = more signal.
Assay [15] can be described thus: basal RPMI8226 viability, no added stimulus, profiling panel, cell-based, calcein-AM fluorescence, 48 h, PK04 Diversity Set (AID 1166).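 Further: cells grown under basal conditions without added stimulus; test concentration not given here.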 Particulars: RPMI8226 myeloma viability, higher = more signal.
A short description of assay [16]: basal HepG2 mitochondrial membrane potential changes, profiling panel, cell-based, JC-1 fluorescence, 24 h, 100 nL compound (AID 1167). Further: test concentration not given here. Particulars: higher = more signal.
Assay [17] in a line: basal 3T3-L1 adipocyte mitochondrial potential changes, profiling panel, cell-based, JC-1 fluorescence, 3T3-L1 adipocytes, 24 h, 100 nL compound (AID 1168). Further: test concentration not given here. As to conditions: JC-1 mitochondrial fluorescence, higher = more signal, called active from +8 up or from −8 down.
Assay [18] is described as follows: basal RPMI8226 mitochondrial membrane potential changes, profiling panel, cell-based, JC-1 fluorescence, 24 h, 100 nL compound (AID 1169). Further: test concentration not given here. Particulars: RPMI8226 myeloma, JC-1 mitochondrial potential fluorescence, higher = more signal.
The nature of assay [19]: basal MM1S mitochondrial membrane potential changes, profiling panel, cell-based, JC-1 fluorescence, 24 h, 100 nL compound (AID 1170). Further: test concentration not given here. As to conditions: higher = more signal.
Assay [20] is described as follows: A549 lung cancer cell viability effects, profiling panel, resazurin fluorescence, 24 h, PK04 Diversity Set (AID 1171). Further: test concentration not given here. As to conditions: higher = more signal, called active from +8 up or from −8 down. On the technique in general: The colour change of resazurin is a common sign of viable cells or microbes.

The source made the active and inactive calls.

NADPH oxidase 4 (Homo sapiens), sequence (Q9NPH5 whole entry, looked up): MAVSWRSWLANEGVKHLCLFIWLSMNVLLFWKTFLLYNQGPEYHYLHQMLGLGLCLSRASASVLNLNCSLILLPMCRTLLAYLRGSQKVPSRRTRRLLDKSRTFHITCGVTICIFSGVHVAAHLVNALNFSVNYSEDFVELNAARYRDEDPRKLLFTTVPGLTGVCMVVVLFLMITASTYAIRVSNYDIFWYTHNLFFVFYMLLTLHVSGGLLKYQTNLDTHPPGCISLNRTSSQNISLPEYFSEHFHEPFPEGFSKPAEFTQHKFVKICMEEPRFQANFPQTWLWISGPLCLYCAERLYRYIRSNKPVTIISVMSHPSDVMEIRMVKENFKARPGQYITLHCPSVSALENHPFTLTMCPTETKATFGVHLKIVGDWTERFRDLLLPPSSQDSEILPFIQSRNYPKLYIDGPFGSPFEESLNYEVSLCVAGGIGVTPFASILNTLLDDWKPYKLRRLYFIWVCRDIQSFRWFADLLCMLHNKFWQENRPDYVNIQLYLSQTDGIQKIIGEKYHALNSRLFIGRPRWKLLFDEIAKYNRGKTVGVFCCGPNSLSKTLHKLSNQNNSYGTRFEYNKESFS
NADPH oxidase 5 (Homo sapiens), sequence (Q96PH1 whole entry, looked up): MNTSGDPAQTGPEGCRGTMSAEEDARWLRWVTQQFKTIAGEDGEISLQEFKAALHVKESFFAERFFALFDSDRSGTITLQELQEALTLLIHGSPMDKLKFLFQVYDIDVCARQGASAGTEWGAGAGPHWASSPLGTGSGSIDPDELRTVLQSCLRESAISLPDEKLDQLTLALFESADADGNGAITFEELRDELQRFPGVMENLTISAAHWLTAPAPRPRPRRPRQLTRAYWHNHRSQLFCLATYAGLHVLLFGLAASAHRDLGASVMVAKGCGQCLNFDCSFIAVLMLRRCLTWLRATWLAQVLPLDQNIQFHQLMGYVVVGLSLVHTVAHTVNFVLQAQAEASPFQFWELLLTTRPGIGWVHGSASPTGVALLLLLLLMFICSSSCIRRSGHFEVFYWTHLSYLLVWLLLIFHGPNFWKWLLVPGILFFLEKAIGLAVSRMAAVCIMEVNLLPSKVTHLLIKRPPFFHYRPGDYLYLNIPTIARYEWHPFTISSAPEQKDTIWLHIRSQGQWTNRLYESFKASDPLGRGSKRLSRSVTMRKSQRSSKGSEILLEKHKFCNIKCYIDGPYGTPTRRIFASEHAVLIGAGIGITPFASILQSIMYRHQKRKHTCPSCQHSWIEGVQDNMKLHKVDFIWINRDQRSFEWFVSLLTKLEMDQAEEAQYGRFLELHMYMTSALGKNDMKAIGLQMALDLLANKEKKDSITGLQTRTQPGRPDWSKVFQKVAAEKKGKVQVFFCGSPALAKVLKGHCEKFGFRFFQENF

With `CCCNC(=O)[C@@]1(Sc2ccc(C)cc2)CC(=O)N(Cc2ccccc2Cl)[C@@H]1c1ccc(CO)cc1I`, the z-score in assay [1] was 0.244 (inactive); in assay [3], 5.36 (inactive); in [4], 0.773 (inactive); in assay [5], 0.206 (inactive); in assay [6], 0.303 (inactive); in [7], 0.009. Moreover, the z-score in [8] was 1.24 (inactive); in assay [9], -1.41 (inactive); in [10] it was 1.87; in assay [11], 1.43; in [12], -0.139; in assay [13], 1.01. Moreover, the z-score is -1.9 in assay [14]; -1.67 in assay [15]; 0.377 in assay [16]; 0.667 (inactive) in assay [17]; -0.547 in assay [18]; -1.87 in assay [19]. Moreover, in [20], the z-score is 0.204 (inactive). Also, in [2], the composite z-score turned out to be 1.08.
With `COC(=O)[C@@]1(Cc2ccc(F)cc2)[C@H]2c3cc(C(=O)N(C)C)n(CCc4ccc(O)c(O)c4)c3C[C@H]2CN1C(=O)c1ccccc1`, the z-score in [1] is -0.81 (inactive); in [3], 0.183 (inactive); in assay [4] it was 0.194 (inactive); in assay [5], 0.248 (inactive); in assay [6] it was 0.494 (inactive); in assay [7], 0.407. Also, the z-score is -0.168 (inactive) in assay [8]; -1.31 (inactive) in assay [9]; -0.966 in assay [10]; -0.681 in assay [11]; -1.17 in assay [12]; 0.193 in assay [13]. In addition, the z-score in assay [14] is 0.287; in assay [15], -0.238; in assay [16], 0.86; in [17], 0.243 (inactive); in [18] it was -0.672; in [19], -1.95. In assay [20], the z-score is -0.238 (inactive). This compound gave a composite z-score in assay [2] of 0.162.
As to `CN(C)CCCCNC(=O)[C@H]1C[C@H]2C(=O)N3CCC[C@H]3C(=O)N2[C@H]1c1cccc(OCCO)c1`, the z-score in assay [1] was -0.019 (inactive); in assay [3], 2.99 (inactive); in assay [4], 0.502 (inactive); in assay [5], 0.348 (inactive); in [6] it was 0.178 (inactive); in assay [7], -0.0038. The z-score in assay [8] is 0.787 (inactive); in [9] it was 1.37 (inactive); in [10], 0.803; in assay [11], -0.893; in assay [12], -0.0471; in [13], -0.458. In addition, the z-score in assay [14] was 0.123; in assay [15] it was 0.291; in assay [16] it was -1.05; in assay [17], 0.119 (inactive); in assay [18], 0.712; in assay [19], 0.0655. Moreover, the z-score in assay [20] was 0.677 (inactive). Also, the composite z-score in assay [2] worked out at 0.517.
In the case of `CCCC[C@H]1C[C@@H]1[C@@H]1N(C(C)=O)[C@H](c2cccc(OC)c2)CC12CC2`, the z-score is -1.17 (inactive) in assay [1]; 3.6 (inactive) in assay [3]; 0.984 (inactive) in assay [4]; 1.1 (inactive) in [5]; 0.692 (inactive) in [6]; -0.168 in assay [7]. Moreover, the z-score in [8] is -0.927 (inactive); in assay [9], 0.998 (inactive); in assay [10], -2.9; in [11], -1.54; in [12], -0.134; in [13] it was -0.793. The z-score in [14] is -0.762; in assay [15], -0.778; in assay [16], -1.07; in assay [17], 0.546 (inactive); in assay [18], -0.172; in assay [19] it was -0.643. Moreover, the z-score in [20] is 2.94 (inactive). The same compound came in with a composite z-score in [2] of 0.416.
For the compound `CC(C)C(=C=CC[C@H](O)c1ccccc1OCCO)C[C@H](O)c1cc(Cl)cc(Cl)c1O`, the z-score was -0.279 (inactive) in assay [1]; 19.5 (active) in [3]; 4.2 (inactive) in [4]; -0.25 (inactive) in assay [5]; 1.44 (inactive) in assay [6]; -0.383 in assay [7]. Also, the z-score in [8] is -1.24 (inactive); in assay [9] it was -1.67 (inactive); in assay [10], -1.88; in [11], 0.884; in assay [12] it was 0.271; in assay [13] it was 0.601. Moreover, the z-score in [14] is -3.42; in assay [15], -3.2; in [16] it was -1.1; in [17], 0.427 (inactive); in assay [18], -0.788; in assay [19], -1.07. In assay [20], the z-score was -0.0216 (inactive). In assay [2], the composite z-score turned out to be 0.199.
Turning to `C[C@@H]1ON(c2ccccc2)[C@H](c2ccccc2)[C@H]1C(=O)O`, the z-score in [1] was -0.0929 (inactive); in [3], 0.348 (inactive); in assay [4], -0.299 (inactive); in assay [5], -0.142 (inactive); in assay [6], -0.136 (inactive); in assay [7] it was 0.0366. In addition, the z-score was -0.436 (inactive) in assay [8]; 0.24 (inactive) in assay [9]; 0.46 in [10]; -0.0985 in [11]; 0.375 in assay [12]; -0.374 in assay [13]. For the same compound, the z-score in assay [14] is -0.655; in [15], 0.0402; in [16] it was -0.246; in assay [17] it was -0.212 (inactive); in assay [18], -0.0601; in assay [19] it was -0.599. For the same compound, in [20], the z-score is -0.236 (inactive). In assay [2], this compound gave a composite z-score of 0.106.
Consider `CCOC(=O)C1=CC[C@@H](c2ccccc2)N(S(=O)(=O)c2ccc(C)cc2)[C@H]1c1ccccc1I`, for which the z-score in [1] is -0.801 (inactive); in assay [3], 1.18 (inactive); in assay [4], 0.948 (inactive); in assay [5] it was -0.597 (inactive); in [6], 0.631 (inactive); in [7] it was -0.94. The z-score in assay [8] was 0.62 (inactive); in [9], 0.205 (inactive); in assay [10], 0.721; in assay [11], -0.855; in [12], -1.01; in [13] it was -0.47. Also, the z-score is -0.676 in [14]; -0.965 in [15]; 1.5 in assay [16]; -1.61 (inactive) in assay [17]; 1.14 in assay [18]; -1.16 in assay [19]. Further, the z-score in assay [20] is 0.998 (inactive). For the same compound, in [2], the composite z-score amounted to 1.24.
For `COc1ccc(C(=O)Nc2ccc(CN3C(=O)[C@@]4(O[C@@H](CCn5cc(CCO)nn5)[C@H]([Si](C)(C)c5ccc(OC)cc5)[C@H]4C)c4ccccc43)cc2)cc1`, the z-score in assay [1] was -2.53 (inactive); in assay [3], 27.6 (active); in assay [4] it was 16.4 (active); in [5] it was 2.35 (inactive); in assay [6] it was 1.43 (inactive); in assay [7] it was -0.368. The z-score in assay [8] is -1.81 (inactive); in assay [9] it was 0.515 (inactive); in assay [10], 3.12; in assay [11], -0.883; in assay [12] it was -0.319; in assay [13] it was -3.14. In addition, the z-score in [14] was -2.68; in [15], -4.27; in [16], -1.29; in assay [17] it was -0.201 (inactive); in assay [18], -0.913; in assay [19] it was -2.22. Moreover, in assay [20], the z-score is -3.31 (inactive). The compound further yielded a composite z-score in assay [2] of 0.232.
Take `COC(=O)[C@@]1(Cc2ccccc2)[C@H]2c3cc(C(=O)N4CCCC4)n(Cc4ccc(OC)c(OC)c4)c3C[C@H]2CN1C(=O)c1ccccc1`: the z-score in assay [1] was -1.08 (inactive); in [3] it was 1.76 (inactive); in assay [4], 0.41 (inactive); in assay [5], 2.24 (inactive); in assay [6] it was 0.861 (inactive); in assay [7], -0.321. The z-score in [8] was 0.136 (inactive); in [9], 0.104 (inactive); in assay [10], -3.31; in assay [11], 0.126; in assay [12], 0.106; in assay [13], -0.257. Further, the z-score is -0.571 in assay [14]; -1.05 in assay [15]; 3.84 in assay [16]; 1.09 (inactive) in [17]; -0.73 in [18]; -0.52 in assay [19]. Besides, in assay [20], the z-score is 0.613 (inactive). In [2], this compound had a composite z-score of 0.347.
